# Assay outcomes from PubChem BioAssay.
# PKA inh – inhibitors of human PKA kinase activity, primary screen, biochemical, ATP-depletion luminescence, Kemptide substrate. PKA Kemptide phosphorylation, Kinase-Glo ATP luminescence. inhibition, % at 6 µM. AID 524, 2006. cAMP-dependent protein kinase catalytic subunit alpha (Homo sapiens), P17612. 0.1% of 65,000 active;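 active means inhibition above the screen-wide mean inhibition plus 3 SD, cut at about 21% in these data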
# CatB block – human cathepsin B inhibitors, primary screen, biochemical, fluorogenic substrate; purified cathepsin B, fluorescence; inhibition, %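 (tested at 10 µM)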; 0.1% of 63,000 active; in the data active means inhibition above about 21%;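 further: 0% = enzyme with no compound and 100% = no enzyme blank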
# CatB mixtures – cathepsin B inhibitors from pooled compounds, primary screen, biochemical, compound mixtures, AMC fluorescence; P07858; Purified cathepsin B, AMC dipeptide fluorescence; inhibition, %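 (ten-compound pools at 5 µM per compound and 50 µM total)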; 0.06% of 62,000 active; in the data active means inhibition above about 22%, passing the limit was not always enough;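 further: 0% = enzyme without compound and 100% = no enzyme blank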
# ROCK2 blocker – inhibitors of human ROCK2 kinase, primary screen, biochemical, high-throughput, luminescence | purified ROCK2, Kinase-Glo ATP depletion luminescence | inhibition, % at 6 µM | 0.35% of 60,000 active;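 active means inhibition above the screen-wide mean inhibition plus 3 SD, cut at about 18% in these data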;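 further: plate controls were DMSO wells for no effect and Y-27632 control wells after no-enzyme background subtraction for full effect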
# CatL inh – inhibitors of human cathepsin L, biochemical | Procathepsin L (Homo sapiens), P07711 | purified cathepsin L, fluorogenic substrate, fluorescence | inhibition, %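 (tested at 10 µM)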 | 0.17% of 58,000 active | AID 460, 2006; in the data active means inhibition above about 45%;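 further: 0% = enzyme with no compound and 100% = no enzyme blank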
# CatS block – inhibitors of human cathepsin S, biochemical, compound mixtures; P25774; recombinant cathepsin S, AMC dipeptide fluorescence, pooled mixtures; inhibition, %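 (tested at 5 µM per compound within 10-compound mixtures)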; 0.06% of 62,000 active; in the data active means inhibition above about 32%, passing the limit was not always enough;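 further: 0% = enzyme without compound and 100% = blank without enzyme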
# Target sequence (P25774 115-331 limits assumed): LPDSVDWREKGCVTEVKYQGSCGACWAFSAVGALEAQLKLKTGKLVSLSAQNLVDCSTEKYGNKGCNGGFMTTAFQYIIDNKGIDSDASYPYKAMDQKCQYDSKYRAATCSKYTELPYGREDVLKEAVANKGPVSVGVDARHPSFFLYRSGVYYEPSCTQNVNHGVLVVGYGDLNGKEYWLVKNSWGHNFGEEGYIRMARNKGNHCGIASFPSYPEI
# Starred values were filed as active, the others as inactive; nt = no result given. Compounds with a hit are over-represented: about 0.51% of the library has one in this group of screens.
SMILES,PKA inh,CatB block,CatB mixtures,ROCK2 blocker,CatL inh,CatS block
Nc1nonc1-c1noc(CCCOc2ccc(Cl)cc2Cl)n1,7,1,2,12,-5,-8
O=S(=O)(Nc1nnc(-c2ccccc2)s1)c1ccc(Cl)cc1,10,7,8,6,105*,-1
O=S(=O)(Cc1ccccc1)N1CCN(Cc2ccc3c(c2)OCO3)CC1,nt,-7,-1,nt,-4,1
COC(=O)c1sc2cnccc2c1N,17,-4,-3,42*,-103,0
CCC1CCCCN1c1nc(-c2cccc(OC)c2O)nc2ccccc12 (stereo not given),6,nt,nt,11,nt,nt
COC(=O)c1ccc(NC(=O)c2ccc(CN3CCOCC3)cc2)cc1,0,1,1,1,84*,6
Cc1ccc(C(C)C)c(OCc2nc(-c3nonc3N)no2)c1,6,22*,8,5,nt,-2
COc1ccc(S(=O)(=O)Nc2nnc(C(C)(C)C)s2)cc1,9,-3,-4,3,nt,1
CCC1CCCCN1c1nc(-c2ccncc2)nc2ccccc12 (stereo not given),62*,2,3,15,5,2
N#Cc1cccc(NC(=O)CSc2ccccc2)c1,12,1,2,19*,1,-14
